# Source: PMC7862700, “An all-to-all approach to the identification of sequence-specific readers for epigenetic DNA modifications on cytosine”
# Legend:
# Assay in all cases: DAPPL (digital affinity profiling via proximity ligation, sequencing); 10 mM Tris-HCl pH 7.5, 50 mM NaCl, 1 mM DTT, 4% glycerol, room temperature, 30 min; GST-TFs on glutathione beads, 16-mer random dsDNA library, 0.1% formaldehyde crosslink after washing; high values mean tight binding
# Settings in all cases: protein: recombinant; tags: N-terminal GST; dsDNA, one strand shown
# [1] = target: T1, FLI1 (Homo sapiens, UniProt Q01543 1-452)
# T1 sequence: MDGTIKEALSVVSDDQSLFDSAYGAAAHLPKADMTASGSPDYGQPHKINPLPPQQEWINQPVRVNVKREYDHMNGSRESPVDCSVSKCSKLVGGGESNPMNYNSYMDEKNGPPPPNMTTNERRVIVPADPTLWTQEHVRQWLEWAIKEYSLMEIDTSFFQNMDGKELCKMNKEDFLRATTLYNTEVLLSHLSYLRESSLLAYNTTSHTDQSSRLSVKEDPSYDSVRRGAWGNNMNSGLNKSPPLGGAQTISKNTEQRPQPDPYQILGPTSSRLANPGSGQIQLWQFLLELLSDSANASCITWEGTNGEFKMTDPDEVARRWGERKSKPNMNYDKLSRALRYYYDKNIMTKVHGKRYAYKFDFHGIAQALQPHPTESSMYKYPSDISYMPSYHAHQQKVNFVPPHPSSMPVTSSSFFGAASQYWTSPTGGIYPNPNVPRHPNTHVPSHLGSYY
# Outline: (§1)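 Human transcription factors carrying a GST fusion were produced in yeast, bound to glutathione beads, tagged with DNA barcodes and pooled together with a tag-only sample. Each pool was held with 200 nmole of a random double-stranded 16-mer DNA library in Tris/NaCl/DTT/glycerol buffer for 30 min at room temperature, then washed, crosslinked in 0.1% formaldehyde, proximity-ligated with BsaI/T4 ligase (1 h, 37 °C), PCR-amplified and sequenced on an Illumina NextSeq500. Binding signal is the read frequency of each hexamer for a given factor divided by its frequency in the tag-only sample.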
# [2] = target: T2, ELK1 (Homo sapiens, UniProt P19419 1-428)
# T2 sequence: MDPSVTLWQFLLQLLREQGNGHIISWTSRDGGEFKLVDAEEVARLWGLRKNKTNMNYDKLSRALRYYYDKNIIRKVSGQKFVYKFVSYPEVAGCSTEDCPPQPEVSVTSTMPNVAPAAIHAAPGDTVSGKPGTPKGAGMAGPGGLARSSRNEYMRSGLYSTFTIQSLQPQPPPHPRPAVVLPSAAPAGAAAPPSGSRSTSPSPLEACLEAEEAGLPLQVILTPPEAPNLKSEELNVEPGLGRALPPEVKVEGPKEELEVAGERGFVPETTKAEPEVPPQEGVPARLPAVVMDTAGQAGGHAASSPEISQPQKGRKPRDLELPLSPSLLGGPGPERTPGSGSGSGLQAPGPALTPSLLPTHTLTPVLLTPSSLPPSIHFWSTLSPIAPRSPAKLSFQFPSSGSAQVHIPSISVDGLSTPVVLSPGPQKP
# Outline: as §1
# [3] = target: T3, GABPA (Homo sapiens, UniProt Q06546 1-454)
# T3 sequence: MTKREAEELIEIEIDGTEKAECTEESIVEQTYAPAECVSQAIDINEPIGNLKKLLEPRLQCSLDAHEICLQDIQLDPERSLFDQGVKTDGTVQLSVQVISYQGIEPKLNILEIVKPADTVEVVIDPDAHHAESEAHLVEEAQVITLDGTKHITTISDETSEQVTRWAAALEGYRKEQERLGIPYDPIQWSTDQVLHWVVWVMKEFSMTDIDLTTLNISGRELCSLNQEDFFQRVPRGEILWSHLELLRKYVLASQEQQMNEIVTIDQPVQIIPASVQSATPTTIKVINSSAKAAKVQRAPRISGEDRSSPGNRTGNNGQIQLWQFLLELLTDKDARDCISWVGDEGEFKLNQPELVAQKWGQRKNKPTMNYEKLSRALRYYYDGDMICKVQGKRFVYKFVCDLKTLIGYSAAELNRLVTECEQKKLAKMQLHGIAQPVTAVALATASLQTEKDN
# Outline: as §1
# [4] = target: T4, ERG (Homo sapiens, UniProt P11308 1-479)
# T4 sequence: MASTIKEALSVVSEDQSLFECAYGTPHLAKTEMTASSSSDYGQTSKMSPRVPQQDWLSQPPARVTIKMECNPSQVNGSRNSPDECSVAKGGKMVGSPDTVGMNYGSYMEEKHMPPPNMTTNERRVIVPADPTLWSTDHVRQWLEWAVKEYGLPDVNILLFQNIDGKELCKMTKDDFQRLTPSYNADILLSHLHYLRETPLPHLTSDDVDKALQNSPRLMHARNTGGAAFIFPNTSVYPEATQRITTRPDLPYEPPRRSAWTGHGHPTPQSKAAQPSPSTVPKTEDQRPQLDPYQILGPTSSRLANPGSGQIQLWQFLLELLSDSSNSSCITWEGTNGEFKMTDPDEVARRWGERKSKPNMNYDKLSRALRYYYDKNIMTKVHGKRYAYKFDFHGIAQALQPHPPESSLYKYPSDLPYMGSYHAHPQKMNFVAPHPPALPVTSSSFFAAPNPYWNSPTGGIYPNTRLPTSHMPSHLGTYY
# Outline: as §1
# [5] = target: ELF1 (Homo sapiens, UniProt P32519 1-619)
# Sequence of ELF1 (P32519 whole entry): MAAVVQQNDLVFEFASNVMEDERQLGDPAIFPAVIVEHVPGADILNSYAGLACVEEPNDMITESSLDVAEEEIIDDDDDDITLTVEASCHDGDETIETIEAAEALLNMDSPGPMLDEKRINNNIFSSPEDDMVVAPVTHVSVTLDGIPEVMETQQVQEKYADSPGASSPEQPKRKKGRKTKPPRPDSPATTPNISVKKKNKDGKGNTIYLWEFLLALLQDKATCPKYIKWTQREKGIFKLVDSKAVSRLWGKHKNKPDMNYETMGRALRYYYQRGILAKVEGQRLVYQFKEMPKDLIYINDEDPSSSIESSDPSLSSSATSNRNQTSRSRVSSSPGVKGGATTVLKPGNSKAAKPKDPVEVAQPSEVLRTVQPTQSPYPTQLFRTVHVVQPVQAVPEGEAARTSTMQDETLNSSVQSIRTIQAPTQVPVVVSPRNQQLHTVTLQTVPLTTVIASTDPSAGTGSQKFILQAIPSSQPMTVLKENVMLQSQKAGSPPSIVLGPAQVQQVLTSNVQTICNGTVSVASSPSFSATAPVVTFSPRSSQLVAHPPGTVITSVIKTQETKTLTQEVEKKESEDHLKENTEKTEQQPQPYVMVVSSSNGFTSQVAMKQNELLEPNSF
# Outline: as §1
# [6] = target: T5, EHF (Homo sapiens, UniProt Q9NZC4 1-300)
# T5 sequence: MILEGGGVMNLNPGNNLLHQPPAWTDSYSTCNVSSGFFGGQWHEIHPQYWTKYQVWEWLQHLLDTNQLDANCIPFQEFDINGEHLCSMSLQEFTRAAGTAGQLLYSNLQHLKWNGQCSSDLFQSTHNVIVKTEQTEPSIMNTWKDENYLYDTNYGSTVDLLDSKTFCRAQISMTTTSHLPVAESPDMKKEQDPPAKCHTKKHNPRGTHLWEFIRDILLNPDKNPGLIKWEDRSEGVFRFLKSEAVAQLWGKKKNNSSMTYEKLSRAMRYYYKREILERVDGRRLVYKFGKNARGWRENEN
# Outline: as §1
# [7] = target: SPI1 (Homo sapiens, UniProt P17947 1-270)
# Outline: as §1
# [8] = target: SPIB (Homo sapiens, UniProt Q01892 1-262)
# Sequence of SPIB (Q01892 whole entry): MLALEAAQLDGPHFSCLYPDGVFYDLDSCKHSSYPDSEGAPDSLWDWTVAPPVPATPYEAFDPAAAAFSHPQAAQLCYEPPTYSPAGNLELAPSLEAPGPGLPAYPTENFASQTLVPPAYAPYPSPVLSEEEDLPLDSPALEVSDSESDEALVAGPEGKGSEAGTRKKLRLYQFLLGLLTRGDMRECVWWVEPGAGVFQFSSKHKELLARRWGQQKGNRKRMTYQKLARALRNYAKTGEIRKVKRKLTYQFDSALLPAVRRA
# Outline: as §1
# [9] = target: T6, ELK3 (Homo sapiens, UniProt P41970 1-407)
# T6 sequence: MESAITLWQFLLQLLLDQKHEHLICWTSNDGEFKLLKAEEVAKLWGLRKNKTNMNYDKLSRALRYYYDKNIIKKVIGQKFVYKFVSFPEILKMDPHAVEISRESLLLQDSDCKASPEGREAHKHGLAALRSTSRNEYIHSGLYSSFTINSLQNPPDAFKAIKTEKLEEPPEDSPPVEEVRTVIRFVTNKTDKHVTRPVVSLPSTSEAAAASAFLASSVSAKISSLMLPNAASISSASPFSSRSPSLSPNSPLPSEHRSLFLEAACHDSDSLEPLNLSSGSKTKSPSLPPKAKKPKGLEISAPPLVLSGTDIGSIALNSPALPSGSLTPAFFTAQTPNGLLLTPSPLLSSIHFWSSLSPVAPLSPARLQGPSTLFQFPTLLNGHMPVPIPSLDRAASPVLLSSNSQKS
# Outline: as §1
# [10] = target: T7, FEV (Homo sapiens, UniProt Q99581 1-238)
# T7 sequence: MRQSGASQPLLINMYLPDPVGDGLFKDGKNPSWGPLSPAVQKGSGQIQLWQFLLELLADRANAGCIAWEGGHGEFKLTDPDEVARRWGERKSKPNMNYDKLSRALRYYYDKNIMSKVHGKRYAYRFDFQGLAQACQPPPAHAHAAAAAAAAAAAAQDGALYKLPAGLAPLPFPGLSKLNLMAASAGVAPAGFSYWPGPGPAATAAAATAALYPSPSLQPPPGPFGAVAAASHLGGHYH
# Outline: as §1
# [11] = target: ETV5 (Homo sapiens, UniProt P41161 1-510)
# Sequence of ETV5 (P41161 whole entry): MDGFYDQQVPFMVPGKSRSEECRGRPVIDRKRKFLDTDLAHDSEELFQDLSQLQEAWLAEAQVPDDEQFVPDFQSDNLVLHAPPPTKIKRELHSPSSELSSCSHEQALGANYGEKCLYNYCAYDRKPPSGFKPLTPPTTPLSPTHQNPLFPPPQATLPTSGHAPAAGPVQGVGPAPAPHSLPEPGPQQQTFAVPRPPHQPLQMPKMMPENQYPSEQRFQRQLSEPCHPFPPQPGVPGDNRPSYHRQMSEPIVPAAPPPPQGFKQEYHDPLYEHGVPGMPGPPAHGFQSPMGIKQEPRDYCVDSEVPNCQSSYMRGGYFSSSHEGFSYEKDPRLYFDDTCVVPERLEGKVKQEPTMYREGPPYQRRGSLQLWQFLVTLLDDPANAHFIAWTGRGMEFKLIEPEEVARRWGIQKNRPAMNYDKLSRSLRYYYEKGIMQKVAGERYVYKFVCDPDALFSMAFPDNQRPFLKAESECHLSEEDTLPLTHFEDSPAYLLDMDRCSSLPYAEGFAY
# Outline: as §1
# [12] = target: T8, SPIC (Homo sapiens, UniProt Q8N5J4 1-248)
# T8 sequence: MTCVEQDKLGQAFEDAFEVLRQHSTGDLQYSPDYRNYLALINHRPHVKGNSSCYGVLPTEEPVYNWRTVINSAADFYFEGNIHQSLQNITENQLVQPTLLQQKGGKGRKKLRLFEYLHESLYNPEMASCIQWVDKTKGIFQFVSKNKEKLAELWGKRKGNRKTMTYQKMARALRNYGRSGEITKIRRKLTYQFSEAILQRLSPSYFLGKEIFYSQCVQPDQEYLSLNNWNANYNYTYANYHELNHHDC
# Outline: as §1
# [13] = target: ELF4 (Homo sapiens, UniProt Q99607 1-663)
# Sequence of ELF4 (Q99607 whole entry): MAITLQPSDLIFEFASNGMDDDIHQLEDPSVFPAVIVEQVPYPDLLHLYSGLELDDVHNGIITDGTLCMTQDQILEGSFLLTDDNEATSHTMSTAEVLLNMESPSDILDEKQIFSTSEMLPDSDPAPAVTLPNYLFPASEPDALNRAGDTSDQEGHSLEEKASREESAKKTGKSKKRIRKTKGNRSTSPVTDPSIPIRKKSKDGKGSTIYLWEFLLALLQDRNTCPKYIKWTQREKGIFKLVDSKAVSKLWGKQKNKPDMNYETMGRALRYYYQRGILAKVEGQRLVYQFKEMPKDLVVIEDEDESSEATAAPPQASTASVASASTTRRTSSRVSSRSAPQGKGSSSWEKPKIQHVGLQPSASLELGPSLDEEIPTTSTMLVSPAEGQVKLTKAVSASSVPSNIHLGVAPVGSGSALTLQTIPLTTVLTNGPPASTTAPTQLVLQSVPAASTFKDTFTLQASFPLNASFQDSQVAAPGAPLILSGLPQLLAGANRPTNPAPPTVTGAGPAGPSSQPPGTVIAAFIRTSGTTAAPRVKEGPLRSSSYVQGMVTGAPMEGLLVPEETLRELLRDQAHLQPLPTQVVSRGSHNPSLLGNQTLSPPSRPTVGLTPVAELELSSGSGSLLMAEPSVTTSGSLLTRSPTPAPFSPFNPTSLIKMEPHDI
# Outline: as §1
# [14] = target: T9, ERF (Homo sapiens, UniProt P50548 1-548)
# T9 sequence: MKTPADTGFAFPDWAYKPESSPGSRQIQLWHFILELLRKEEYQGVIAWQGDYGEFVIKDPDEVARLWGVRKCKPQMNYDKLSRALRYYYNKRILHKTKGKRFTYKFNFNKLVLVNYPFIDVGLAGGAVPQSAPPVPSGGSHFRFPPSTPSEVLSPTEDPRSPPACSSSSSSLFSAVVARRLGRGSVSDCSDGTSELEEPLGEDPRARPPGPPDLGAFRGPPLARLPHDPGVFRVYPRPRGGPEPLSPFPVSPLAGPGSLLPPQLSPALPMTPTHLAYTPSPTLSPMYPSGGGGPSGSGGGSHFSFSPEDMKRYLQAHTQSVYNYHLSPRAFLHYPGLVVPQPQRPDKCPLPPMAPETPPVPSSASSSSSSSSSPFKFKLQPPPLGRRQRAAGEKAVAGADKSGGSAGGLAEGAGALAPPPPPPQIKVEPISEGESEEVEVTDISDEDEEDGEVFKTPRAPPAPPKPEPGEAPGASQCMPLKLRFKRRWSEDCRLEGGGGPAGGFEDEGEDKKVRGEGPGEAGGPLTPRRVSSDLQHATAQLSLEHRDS
# Outline: as §1
# [15] = target: T10, ETV3L (Homo sapiens, UniProt Q6ZN32 1-361)
# T10 sequence: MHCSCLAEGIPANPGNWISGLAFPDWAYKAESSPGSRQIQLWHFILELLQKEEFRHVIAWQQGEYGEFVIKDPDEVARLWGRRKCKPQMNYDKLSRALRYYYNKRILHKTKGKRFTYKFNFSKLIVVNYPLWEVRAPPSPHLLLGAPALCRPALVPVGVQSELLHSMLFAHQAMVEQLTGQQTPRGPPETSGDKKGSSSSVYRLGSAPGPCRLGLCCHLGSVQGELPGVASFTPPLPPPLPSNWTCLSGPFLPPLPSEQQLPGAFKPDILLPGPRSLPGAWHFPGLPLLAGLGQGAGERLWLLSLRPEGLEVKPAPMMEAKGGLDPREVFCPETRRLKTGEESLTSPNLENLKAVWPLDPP
# Outline: as §1
# [16] = target: T11, ETS2 (Homo sapiens, UniProt P15036 1-469)
# T11 sequence: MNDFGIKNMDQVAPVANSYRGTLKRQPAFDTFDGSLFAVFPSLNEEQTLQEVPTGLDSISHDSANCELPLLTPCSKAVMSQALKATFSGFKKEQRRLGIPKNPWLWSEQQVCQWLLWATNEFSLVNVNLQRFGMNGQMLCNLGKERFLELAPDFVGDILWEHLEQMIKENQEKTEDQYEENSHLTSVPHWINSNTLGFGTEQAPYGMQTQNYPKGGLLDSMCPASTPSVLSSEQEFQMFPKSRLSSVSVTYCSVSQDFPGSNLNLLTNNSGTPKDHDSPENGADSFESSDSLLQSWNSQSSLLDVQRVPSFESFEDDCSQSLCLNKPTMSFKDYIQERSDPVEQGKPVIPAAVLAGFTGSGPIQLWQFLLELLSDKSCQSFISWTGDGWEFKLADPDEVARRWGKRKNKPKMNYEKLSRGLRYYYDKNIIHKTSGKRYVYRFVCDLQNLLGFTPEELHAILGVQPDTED
# Outline: as §1
# [17] = target: T12, SPDEF (Homo sapiens, UniProt O95238 1-335)
# T12 sequence: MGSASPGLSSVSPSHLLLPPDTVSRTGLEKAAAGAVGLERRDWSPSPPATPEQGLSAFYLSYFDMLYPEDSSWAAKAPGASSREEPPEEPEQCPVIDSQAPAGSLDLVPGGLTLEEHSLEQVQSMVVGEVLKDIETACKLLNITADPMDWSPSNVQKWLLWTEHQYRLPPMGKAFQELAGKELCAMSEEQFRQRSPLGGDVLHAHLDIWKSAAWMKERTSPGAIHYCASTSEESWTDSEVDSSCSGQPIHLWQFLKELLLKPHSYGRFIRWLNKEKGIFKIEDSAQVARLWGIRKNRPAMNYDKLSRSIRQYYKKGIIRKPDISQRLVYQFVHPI
# Outline: as §1
# [18] = target: T13, ETV3 (Homo sapiens, UniProt P41162-2 1-143)
# T13 sequence: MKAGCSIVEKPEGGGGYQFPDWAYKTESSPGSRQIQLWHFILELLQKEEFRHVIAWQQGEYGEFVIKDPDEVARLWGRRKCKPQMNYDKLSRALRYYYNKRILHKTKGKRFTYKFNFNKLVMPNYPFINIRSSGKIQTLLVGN
# Outline: as §1
sequence,measurement,setting,value
GTCTTG,binding signal,[1],"1.02 fold enrichment (6-mer frequency, TF over GST control)"
same,binding signal,[2],"1.02 fold enrichment (6-mer frequency, TF over GST control)"
same,binding signal,[3],"1.11 fold enrichment (6-mer frequency, TF over GST control)"
same,binding signal,[4],"1.05 fold enrichment (6-mer frequency, TF over GST control)"
same,binding signal,[5],"1 fold enrichment (6-mer frequency, TF over GST control)"
same,binding signal,[6],"1.09 fold enrichment (6-mer frequency, TF over GST control)"
same,binding signal,[7],"1.01 fold enrichment (6-mer frequency, TF over GST control)"
same,binding signal,[8],"1.04 fold enrichment (6-mer frequency, TF over GST control)"
same,binding signal,[9],"1.17 fold enrichment (6-mer frequency, TF over GST control)"
same,binding signal,[10],"1.01 fold enrichment (6-mer frequency, TF over GST control)"
same,binding signal,[11],"1.01 fold enrichment (6-mer frequency, TF over GST control)"
same,binding signal,[12],"1.11 fold enrichment (6-mer frequency, TF over GST control)"
same,binding signal,[13],"1.06 fold enrichment (6-mer frequency, TF over GST control)"
same,binding signal,[14],"1.15 fold enrichment (6-mer frequency, TF over GST control)"
same,binding signal,[15],"1.04 fold enrichment (6-mer frequency, TF over GST control)"
same,binding signal,[16],"1 fold enrichment (6-mer frequency, TF over GST control)"
same,binding signal,[17],"1.05 fold enrichment (6-mer frequency, TF over GST control)"
same,binding signal,[18],"1 fold enrichment (6-mer frequency, TF over GST control)"
